Here are results for 40 compounds from PubChem BioAssay (NCATS).

The structures appear in SMILES notation. The source made the active and inactive calls. Calls follow the shape of the dose curve; as a rule, active = well fitted inhibition curve with a large enough effect; inconclusive = small, poorly fitted or top-dose-only effect; inactive = flat fitted curve, though single readings scatter.
Potency is read from the fitted curve at half-maximal effect.

In this assay the test system is Nanoluciferase (engineered Oplophorus gracilirostris luciferase). The experiment in a line: Primary Nanoluciferase (NLuc) qHTS assay for identification of artifact compounds. (AID 1845222). The following applies: NLuc-conditioned medium, Nano-Glo luminescence, 5 min; series mostly up to 54.1 µM; activity, negative = inhibition: at the top concentration. An excerpt:
PI: Alexander Tropsha Ph.D.
UNC Eshelman School of Pharmacy
University of North Carolina, Chapel Hill, North Carolina
Hits from high-throughput screening (HTS) of chemical libraries are often false positives due to their interference with the assay detection technology. In response to this problem, we generated the largest publicly available library of chemical liabilities and developed a free webtool to predict HTS artifacts, both of which are described herein. More specifically, we generated, curated, and integrated HTS datasets for thiol reactivity, redox activity, and luciferase (firefly and nano) activity. Using these curated datasets, we developed and validated several Quantitative Structure-Interference Relationship (QSIR) models to predict nuisance behavior. […] These models were employed for virtual profiling of the National Center for Advancing Translational Science's (NCATS) in-house library, and 256 compounds for each assay were selected for the experimental validation of nuisance behavior. The BA for these external predictions ranged from 58 to 78% for compounds within the applicability domains of the models. […] The models developed in this study, along with aggregation models previously developed by our group (SCAM Detective) were implemented in "Liability Predictor," an online tool which may be used as part of chemical library design or for triaging HTS hits. Both the models and the curated datasets are publicly available at https://liability.mml.unc.edu/.
SEQUENCE No. (e.g., 1, 2, 3, etc.); […] (e.g., Cells, Incubation, Reagent, etc.); VALUE; DESCRIPTION.
1; Reagent; 2 uL; Nanoluciferase media.
2; Compounds and control; 16 nL; Kalypsis pin tool (Wako USA) equipped with a 1536-well pin head.
4; Reagent; 2 uL; Luciferase enzyme.
6; Detection; Luminescence, ViewLux microplate reader.
NOTES (numbers refer to Sequence numbers above)
1. Medium was collected from the culture flasks of NLuc-expressing S16 cells (80% confluent) prior to cell plating, filtered through a 0.22um filter, and frozen at -20C prior to use. Media was diluted (1:55) and 2 uL was dispensed into all wells of a 1536-well assay plate (solid-bottom white plate; Greiner Bio One, Monroe, NC).
2. A Wako Pin-tool (Wako Automation, Richmond, VA) was used to transfer 16 nL of compounds (consisting of 7-plates in qHTS format, final concentration range 18.3 nM to 114 uM) or control Cilnidipine (final concentration range 623 nM to 80 uM).
3. 15 min. incubation at room temperature protected from light.
4. 2 uL of NLuc substrate (1:100 in Nano-Glo luciferase buffer; Nano-Glo luminescence assay, Promega, Madison, WI) was dispensed for a final assay volume of 4 uL.
5. Plates were centrifuged (121xg, 15 seconds) and incubated for 5 minutes.
6. Samples were read for luminescence on a ViewLux CCD imager (PerkinElmer). Data were normalized to no-enzyme (0% activity) and no-inhibitor (DMSO; 100%) controls and the resulting percent inhibition data were fitted to a 4-parameter Hill equation using NCATS in-house software.
(qHTS replaces the single test concentration by a dilution series.)
Turning to `Fc1ccccc1CNCc1ccc(-c2ccnc3[nH]ccc23)cc1`, the “activity, negative = inhibition” value was 3.68% (inactive). On to `CC1OC2O[C@H]3[C@@H](OCC(O)[C@H]3O)OC(=O)C34CCC(C)(C)CC3C3=CCC5C6(C)CC(O)C(OC7OC(CO)C(O)C(O)C7O[C@@H]7OC[C@H](OC(=O)CC(C)(O)CC(=O)OC1C(OC1OCC(O)C(O)C1O)C2O)[C@@H](O)[C@H]7O)C(C)(CO)C6CCC5(C)C3(C)CC4` (stereo not given in full), for which the “activity, negative = inhibition” value was 1.86% [at 25.7 µM] (inactive). Still for that read-out and setting: next, `C=C1[C@@H](C)[C@H]2[C@H](Cc3c[nH]c4ccccc34)NC(=O)[C@]23C(=O)/C=C/C(=O)[C@H](O)/C(C)=C\[C@@H](C)C/C=C/[C@H]3[C@@H]1O`: -2.43% [at 25.7 µM] (inactive); `C=C(C)[C@@H]1CC[C@]2(C(=O)O)CC[C@]3(C)C(CCC4[C@@]5(C)C[C@@H](O)[C@H](O)C(C)(C)C5CC[C@]43C)C12` (stereo not given in full): -1.55% [at 25.7 µM] (inactive); `CCC[C@@H](NC(=O)N1C(=O)C(CC)(CC)[C@@H]1Oc1ccc(C(=O)N2CCN(C)CC2)cc1)c1ccc2c(c1)OCO2`: 3.47% (inactive). Take `COc1cc(N2CCN(C(C)=O)CC2)ccc1Nc1ncc(Cl)c(Nc2ccc(N3CCN(C(C)=O)CC3)cc2OC)n1`: the “activity, negative = inhibition” value was 2.38% (inactive).

As to `CC1CCCC(SCC(O)C(=O)O)CC(=O)c2c(O)cc(O)cc2CC(=O)O1` (stereo not given), the “activity, negative = inhibition” value was -8.13% [at 25.7 µM] (inactive). As to `COc1cc(N2CCN(C)CC2)ccc1Nc1nccc(-c2cn(C)c3cnccc23)n1`, the “activity, negative = inhibition” value was 3.58% (inactive). On the same count and under the same terms, in the case of `COc1cc(O)c(C(=O)CCc2ccc(O)cc2)c(O[C@@H]2O[C@H](CO)[C@@H](O)[C@H](O)[C@H]2O)c1` it was -3.88% [at 25.7 µM] (inactive); in that of `COc1ccc(-c2cc(C(O)C3CCCCN3)c3ccccc3n2)cc1` (stereo not given), 0.684% (inactive).

As to `OCC(CO)(CO)NCC(O)Cn1c2ccc(Cl)cc2c2cc(Cl)ccc21` (stereo not given), the “activity, negative = inhibition” value was 2.81% (inactive). As to `CC(=O)c1c(OCCN2CCCCC2)c(OCCC(C)c2ccc(F)cc2)c2oc(C)nc2c1C` (stereo not given), the “activity, negative = inhibition” value is 0.176% (inactive).

In the case of `C/C=C(/COC(=O)/C(C)=C/C)C(=O)OC/C=C/c1ccc(OC)cc1`, the “activity, negative = inhibition” value is 1.17% (inactive). With `CC[C@H]1OC(=O)[C@H](C)[C@@H](O[C@H]2C[C@@](C)(OC)[C@@H](O)[C@H](C)O2)[C@H](C)[C@@H](O[C@@H]2O[C@H](C)C[C@H](N(C)C)[C@H]2O)[C@](C)(O)C[C@@H](C)/C(=N/OCOCCOC)[C@H](C)[C@@H](O)[C@]1(C)O`, the “activity, negative = inhibition” value is 4.73% (inactive). Same read-out and setting: in the case of `N#C[C@@H]1C[C@@H]2C[C@@H]2N1C(=O)[C@@H](N)C12CC3CC(CC(O)(C3)C1)C2` it was 2.13% (inactive).

In the case of `C=C1CC[C@@H]2[C@](C)(CO)[C@H](O)CC[C@@]2(C)[C@@H]1C/C=C1/C(=O)OC[C@@H]1O`, the “activity, negative = inhibition” value was 0.649% (inactive).

As for `C=C1/C(=C/C=C2\CCC[C@]3(C)[C@@H]([C@H](C)/C=C/C(=O)C4CC4)CC[C@@H]23)C[C@@H](O)C[C@@H]1O`, the “activity, negative = inhibition” value was -15.8% (inactive). In the case of `OCC(Cc1ccccc1)Nc1nc(Oc2ccc3c(c2)CCC3)nc2c1ncn2Cc1ccc(-c2ccccc2)cc1` (stereo not given), the “activity, negative = inhibition” value is 1.54% (inactive). As to `C=C(C)C(=O)O[C@H]1[C@H]2C(=C)C(=O)O[C@@H]2C[C@@H](C)[C@@H]2O[C@@H]2C(=O)[C@](C)(O)[C@@H]1OC(C)=O`, the “activity, negative = inhibition” value is 4.58% [at 25.7 µM] (inactive). In the case of `CCOC(=O)c1cccc(CNc2ccc(N(C)C(=O)Nc3ccccc3)cc2)c1`, the “activity, negative = inhibition” value is -0.11% (inactive).

`N#Cc1ccc2c(c1)CCN(CCC1CCC(NC(=O)c3ccnc4ccccc34)CC1)C2` (stereo not given): the “activity, negative = inhibition” value is -0.0584% (inactive).

In the case of `C=CC(=O)Nc1cccc(Nc2nc(Nc3ccc(Oc4ccnc(C(=O)NC)c4)cc3)ncc2F)c1`, the “activity, negative = inhibition” value is -14.6% (inactive). Turning to `Nc1ncnc2c1ncn2[C@@H]1O[C@H](CO)C[C@H]1O`, the “activity, negative = inhibition” value is 0% (inactive). On the same count and under the same terms, in the case of `C=C(C)C(=O)OC1[C@@H]2C(=C)C(=O)O[C@@H]2C[C@@H](C)[C@@H]2C=CC(=O)[C@@]12C` (stereo not given in full) it was 0% (inactive). Same read-out and setting: in the case of `COc1ccc(C2(CNC(=O)[C@](C)(Cc3c[nH]c4ccccc34)NC(=O)Nc3ccc([N+](=O)[O-])cc3)CCCCC2)nc1` it was 4.94% (inactive); in that of `CCCCOc1ccc(-c2cncc(C(=O)NCc3cccnc3N3CCOCC3)c2)cc1Cl`, -0.841% (inactive). On to `Nc1nc(NCC2CCC(CNS(=O)(=O)c3cccc4ccccc34)CC2)nc2ccccc12` (stereo not given), for which the “activity, negative = inhibition” value was -3.04% (inactive). `CCOP(=O)(Cc1ccc(C(=O)Nc2ccc(Br)cc2C#N)cc1)OCC`: the “activity, negative = inhibition” value is -3.55% [at 25.7 µM] (inactive). Consider `COc1cc2nc(N3CCN(C)CC3)nc(NC3CCN(Cc4ccccc4)CC3)c2cc1OC`, for which the “activity, negative = inhibition” value was 0.1% (inactive). Consider `COc1c(N2CC3CCCNC3C2)c(F)cc2c(=O)c(C(=O)O)cn(C3CC3)c12` (stereo not given), for which the “activity, negative = inhibition” value was 0% (inactive). In the case of `CC1(C)CC23[C@@H]4CC(=O)[C@@H]2COC(=O)[C@@H]3CC[C@H]41`, the “activity, negative = inhibition” value was 2.27% (inactive). As to `C[C@@H](O[C@H]1OCCN(Cc2n[nH]nc2CN(C)C)[C@H]1c1ccc(F)cc1)c1cc(C(F)(F)F)cc(C(F)(F)F)c1`, the “activity, negative = inhibition” value is 3.48% (inactive). For the compound `CC1OC2OC3C(OCC(O)C3O)OC(=O)C34CCC(C)(C)CC3C3=CCC5C6(C)CC(O)C(OC7OC(CO)C(O)C(O)C7OC7OCC(OC(=O)CC(C)(O)CC(=O)OC1C(OC1OCC(O)C(O)C1O)C2O)C(O)C7O)C(C)(CO)C6CCC5(C)C3(C)CC4O` (stereo not given), the “activity, negative = inhibition” value is 3.2% [at 25.7 µM] (inactive). On to `C=CC(=O)Nc1cc(Nc2nccc(-c3cn(C)c4ccccc34)n2)c(OC)cc1N(C)CCN(C)C`, for which the “activity, negative = inhibition” value is 0% (inactive). For the compound `CCCCc1nc(C)c(CC(=S)N(C)C)c(=O)n1Cc1ccc(-c2ccccc2-c2nn[nH]n2)cc1`, the Potency was 16.9 µM (active).

`Cn1cnc(-c2nccc3c(=O)[nH]c(OCCCC(F)(F)F)nc23)c1`: the “activity, negative = inhibition” value is -1.96% (inactive). Regarding `CC[C@H](C)[C@H]1O[C@]2(CC[C@@H]1C)C[C@@H]1C[C@@H](C/C=C(\C)[C@@H](O[C@H]3C[C@H](OC)[C@@H](O[C@H]4C[C@H](OC)[C@@H](O)[C@H](C)O4)[C@H](C)O3)[C@@H](C)/C=C/C=C3\CO[C@@H]4[C@H](O)C(C)=C[C@@H](C(=O)O1)[C@]34O)O2`, the “activity, negative = inhibition” value is 0% (inactive).

`O=C(Nc1ccc(F)cc1)N1CCc2ccccc2C1c1ccc(C(F)(F)F)cc1` (stereo not given): the “activity, negative = inhibition” value is -8.33% (inactive). On to `CN(C)CCCCCCNC(=O)c1cccc(-c2cc(O)c3ncccc3c2)c1`, for which the “activity, negative = inhibition” value is -1.38% (inactive).

Take `COc1ccc(-c2c(C)c(C(=O)NN3CCCCC3)nn2-c2ccc(Cl)cc2Cl)cc1`: the “activity, negative = inhibition” value was -0.0759% (inactive).
